Data as given in PubChem BioAssay (Tox21).
Where “and” joins values, the source holds several entries; their conditions need not be identical. Equal entries are not always repeated. Results filed as inconclusive are left out. The source holds several records for some structures; these can differ, active in one and inactive in another. Calls of active or inactive are those of the source. Calls come from the whole dose curve; as a rule, active = well fitted curve in the direction sought with a large enough effect in the repeat runs; inconclusive = weak or mixed curves; inactive = no such curve, though single readings can be large; an effect the other way counts as inactive or inconclusive.

Experiments:
[1] = qHTS RealTime-Glo MT Cell Viability Assay in HepG2 cells - 40 hour (AID 1224870); note: nearly all actives have a fitted effect of over 50% in size
Outline: (§1)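 HepG2 cells mixed with RealTime-Glo MT reagents (NanoLuc plus cell-permeant prosubstrate) were seeded at 600 cells/well, incubated 5 h at 37 C/5% CO2, then pinned with compounds in DMSO; nonlytic luminescence tracked viability during 40 h treatment.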

[2] = A CellTox Green Cytotoxicity Assay to monitor cytotoxicity in HEK293 cells - 40 hour (AID 1224871); note: nearly all actives have a fitted effect of over 45% in size; note: potency is the fitted concentration of half-maximal effect
Outline: (§2)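 Fluorescence intensity, read at 0, 8, 16, 24, 32 and 40 h of compound treatment, reflected dye binding to DNA of dead HEK293 cells; compounds (23 nL, DMSO) were added 5 h after plating cells with reagent.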

[3] = qHTS RealTime-Glo MT Cell Viability Assay in HEK293 cells - 16 hour (AID 1224872); note: nearly all actives have a fitted effect of over 50% in size; note: potency is the fitted concentration of half-maximal effect
Outline: (§3)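 Reads taken at 0, 8, 16, 24, 32 and 40 h from the same wells. HEK293 cells (600/well) carried RealTime-Glo reagents from seeding, with compound added after a 5 h settle at 37 C.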

[4] = qHTS RealTime-Glo MT Cell Viability Assay in HepG2 cells - 8 hour (AID 1224873); note: nearly all actives have a fitted effect of over 55% in size
Outline: as §1

[5] = qHTS RealTime-Glo MT Cell Viability Assay in HEK293 cells - 40 hour (AID 1224874); conditions: RealTime-Glo luminescence; max response: stronger effect = lower value; note: nearly all actives have a fitted effect of over 50% in size; note: potency is the fitted concentration of half-maximal effect
Outline: (§4)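 Viable HEK293 cells reduce a cell-permeant prosubstrate; the product diffuses out and is consumed by NanoLuc in the medium to give light. Compounds went in after a 5 h incubation and plates were read over the treatment course.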

[6] = A CellTox Green Cytotoxicity Assay to monitor cytotoxicity in HEK293 cells - 24 hour (AID 1224875); note: series mostly up to about 77 µM; nearly all actives have a fitted effect of over 45% in size
Outline: as §2

[7] = A CellTox Green Cytotoxicity Assay to monitor cytotoxicity in HepG2 cells - 16 hour (AID 1224876); note: nearly all actives have a fitted effect of over 45% in size
Outline: (§5)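 Using 1536-well format, dye-containing HepG2 suspension was seeded, allowed 5 h at 37 C/5% CO2, dosed by pintool with compounds, positive and negative controls, and imaged for fluorescence across 40 h.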

[8] = qHTS RealTime-Glo MT Cell Viability Assay in HepG2 cells - 32 hour (AID 1224877); note: nearly all actives have a fitted effect of over 55% in size
Outline: (§6)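 HepG2 suspension premixed with RealTime-Glo reagents is plated at 600 cells per well and left 5 h at 37 C/5% CO2. Compounds in DMSO then go in, and bioluminescence reflecting viable cell number is recorded over 40 h.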

[9] = A CellTox Green Cytotoxicity Assay to monitor cytotoxicity in HepG2 cells - 24 hour (AID 1224878); note: nearly all actives have a fitted effect of over 45% in size
Outline: as §5

[10] = A CellTox Green Cytotoxicity Assay to monitor cytotoxicity in HepG2 cells - 40 hour (AID 1224879); note: nearly all actives have a fitted effect of over 40% in size
Outline: as §5

[11] = A CellTox Green Cytotoxicity Assay to monitor cytotoxicity in HEK293 cells - 32 hour (AID 1224881); note: nearly all actives have a fitted effect of over 40% in size; note: potency is the fitted concentration of half-maximal effect
Outline: as §2

[12] = A CellTox Green Cytotoxicity Assay to monitor cytotoxicity in HepG2 cells - 0 hour (AID 1224882); note: nearly all actives have a fitted effect of over 35% in size
Outline: as §5

[13] = A CellTox Green Cytotoxicity Assay to monitor cytotoxicity in HepG2 cells - 32 hour (AID 1224883); note: nearly all actives have a fitted effect of over 50% in size
Outline: as §5

[14] = A CellTox Green Cytotoxicity Assay to monitor cytotoxicity in HEK293 cells - 8 hour (AID 1224884); note: nearly all actives have a fitted effect of over 35% in size
Outline: as §2

[15] = qHTS RealTime-Glo MT Cell Viability Assay in HepG2 cells - 16 hour (AID 1224885); note: nearly all actives have a fitted effect of over 50% in size
Outline: as §6

[16] = qHTS RealTime-Glo MT Cell Viability Assay in HEK293 cells - 24 hour (AID 1224886); note: nearly all actives have a fitted effect of over 50% in size; note: potency is the fitted concentration of half-maximal effect
Outline: as §3

[17] = qHTS RealTime-Glo MT Cell Viability Assay in HEK293 cells - 8 hour (AID 1224887)
Outline: as §4

[18] = A CellTox Green Cytotoxicity Assay to monitor cytotoxicity in HEK293 cells - 16 hour (AID 1224888); note: nearly all actives have a fitted effect of over 35% in size
Outline: as §2

[19] = qHTS RealTime-Glo MT Cell Viability Assay in HepG2 cells - 0 hour (AID 1224889); note: nearly all actives have a fitted effect of over 50% in size
Outline: as §6

[20] = qHTS RealTime-Glo MT Cell Viability Assay in HEK293 cells - 0 hour (AID 1224880)
Outline: as §4
% is set by controls: 0 for no effect and ±100 for the full control effect.

O=C(CCl)c1ccccc1
inactive and 54.9 µM (active): Potency [2] | Potency [11]
inactive: Potency [1] | Potency [4] | max response [5] -7.31% | Potency [6] | Potency [7] | Potency [8] | Potency [9] | Potency [10] | Potency [12] | Potency [13] | Potency [14] | Potency [15] | Potency [17] | Potency [18] | Potency [19]
inactive and 49 µM (active): Potency [3] | Potency [16]
active: Potency [5] 43.6 µM

c1ccc(P(c2ccccc2)c2ccccc2)cc1
inactive: Potency [1] | Potency [2] | Potency [3] | Potency [4] | max response [5] -31.4% | Potency [6] | Potency [7] | Potency [8] | Potency [9] | Potency [10] | Potency [20] | Potency [11] | Potency [12] | Potency [13] | Potency [14] | Potency [15] | Potency [16] | Potency [17] | Potency [18] | Potency [19]

C=CCc1ccc(OC)cc1
inactive: Potency [1] | Potency [2] | Potency [3] | Potency [4] | max response [5] -1.64% and 2.11% | Potency [6] | Potency [7] | Potency [8] | Potency [10] | Potency [20] | Potency [11] | Potency [12] | Potency [13] | Potency [14] | Potency [15] | Potency [16] | Potency [17] | Potency [18] | Potency [19]

Cc1ccccc1[N+](=O)[O-]
inactive: Potency [1] | Potency [2] | Potency [3] | Potency [4] | max response [5] 1.02% and 16.9% | Potency [6] | Potency [8] | Potency [9] | Potency [10] | Potency [20] | Potency [11] | Potency [12] | Potency [13] | Potency [14] | Potency [15] | Potency [16] | Potency [17] | Potency [18] | Potency [19]

Clc1nc(Cl)nc(Cl)n1
inactive: Potency [1] | Potency [2] | Potency [3] | Potency [4] | max response [5] 10.8% and -11.8% | Potency [6] | Potency [8] | Potency [9] | Potency [10] | Potency [20] | Potency [11] | Potency [12] | Potency [13] | Potency [14] | Potency [15] | Potency [16] | Potency [17] | Potency [18] | Potency [19]

CC(C)=CC1C(C(=O)OCc2coc(Cc3ccccc3)c2)C1(C)C (centres undefined)
inactive: Potency [1] | Potency [2] | Potency [3] | Potency [4] | max response [5] -17.8% | Potency [6] | Potency [8] | Potency [9] | Potency [10] | Potency [20] | Potency [11] | Potency [12] | Potency [13] | Potency [14] | Potency [15] | Potency [16] | Potency [17] | Potency [18] | Potency [19]

CCCCC(CC)COC(=O)Cl (centres undefined)
inactive: Potency [1] | Potency [2] | Potency [3] | Potency [4] | max response [5] 2.04% | Potency [6] | Potency [8] | Potency [10] | Potency [11] | Potency [12] | Potency [13] | Potency [14] | Potency [15] | Potency [16] | Potency [17] | Potency [18] | Potency [19]

N[C@@H](Cc1ccc(N(CCCl)CCCl)cc1)C(=O)O
active: Potency [5] 4.69 µM
inactive: Potency [1] | Potency [2] | Potency [3] | Potency [4] | Potency [6] | Potency [7] | Potency [8] | Potency [11] | Potency [12] | Potency [14] | Potency [15] | Potency [16] | Potency [17] | Potency [18] | Potency [19]

CCC(C)c1cc([N+](=O)[O-])cc([N+](=O)[O-])c1O (centres undefined)
inactive: Potency [1] | Potency [2] | Potency [3] | Potency [4] | max response [5] 5.87% | Potency [7] | Potency [8] | Potency [10] | Potency [20] | Potency [11] | Potency [12] | Potency [13] | Potency [14] | Potency [15] | Potency [16] | Potency [17] | Potency [18] | Potency [19]

O=P(O)(O)CCCl
inactive: Potency [1] | Potency [2] | Potency [3] | Potency [4] | max response [5] -0.529% and 21.1% | Potency [7] | Potency [8] | Potency [10] | Potency [20] | Potency [11] | Potency [12] | Potency [13] | Potency [14] | Potency [15] | Potency [16] | Potency [17] | Potency [18] | Potency [19]

CCCCOCCOP(=O)(OCCOCCCC)OCCOCCCC
inactive: Potency [1] | Potency [2] | Potency [3] | Potency [4] | max response [5] -16.9% | Potency [7] | Potency [8] | Potency [11] | Potency [12] | Potency [13] | Potency [14] | Potency [15] | Potency [16] | Potency [17] | Potency [18] | Potency [19]

Oc1cc(Cl)ccc1Cl
inactive: Potency [1] | Potency [2] | Potency [3] | Potency [4] | max response [5] -8.7% and -0.256% | Potency [6] | Potency [8] | Potency [9] | Potency [10] | Potency [11] | Potency [12] | Potency [13] | Potency [14] | Potency [15] | Potency [16] | Potency [17] | Potency [18] | Potency [19]
